These results are taken from ChEMBL document CHEMBL2218924, “A broad activity screen in support of a chemogenomic map for kinase signalling research and drug discovery” (Biochem J, 2013).

The target in test [1] is T1, Serine/threonine-protein kinase TBK1 (Homo sapiens) (UniProt Q9UHD2).
T1 sequence (whole entry): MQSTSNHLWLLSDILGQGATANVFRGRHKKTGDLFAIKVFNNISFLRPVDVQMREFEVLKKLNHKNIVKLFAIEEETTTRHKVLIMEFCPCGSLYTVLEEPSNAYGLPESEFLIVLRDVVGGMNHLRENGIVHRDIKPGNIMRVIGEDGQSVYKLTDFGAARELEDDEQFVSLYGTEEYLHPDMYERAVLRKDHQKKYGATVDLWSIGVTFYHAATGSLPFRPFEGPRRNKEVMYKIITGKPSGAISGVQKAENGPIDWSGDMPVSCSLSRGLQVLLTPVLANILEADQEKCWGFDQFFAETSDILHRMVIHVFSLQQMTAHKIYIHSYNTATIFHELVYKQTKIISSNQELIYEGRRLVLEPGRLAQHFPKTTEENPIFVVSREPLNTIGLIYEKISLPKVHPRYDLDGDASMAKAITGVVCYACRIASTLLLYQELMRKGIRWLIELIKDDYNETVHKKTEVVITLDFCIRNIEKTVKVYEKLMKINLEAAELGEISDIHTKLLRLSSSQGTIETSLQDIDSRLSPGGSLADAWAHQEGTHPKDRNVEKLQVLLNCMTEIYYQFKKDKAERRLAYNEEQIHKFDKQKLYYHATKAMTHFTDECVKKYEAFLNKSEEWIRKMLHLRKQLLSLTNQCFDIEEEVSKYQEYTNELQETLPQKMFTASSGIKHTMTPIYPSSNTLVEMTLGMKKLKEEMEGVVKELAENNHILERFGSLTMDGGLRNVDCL
Particulars: at 10 µM.

The target in test [2] is T2, TGF-beta receptor type-1 (Homo sapiens) (UniProt P36897).
T2 sequence (whole entry): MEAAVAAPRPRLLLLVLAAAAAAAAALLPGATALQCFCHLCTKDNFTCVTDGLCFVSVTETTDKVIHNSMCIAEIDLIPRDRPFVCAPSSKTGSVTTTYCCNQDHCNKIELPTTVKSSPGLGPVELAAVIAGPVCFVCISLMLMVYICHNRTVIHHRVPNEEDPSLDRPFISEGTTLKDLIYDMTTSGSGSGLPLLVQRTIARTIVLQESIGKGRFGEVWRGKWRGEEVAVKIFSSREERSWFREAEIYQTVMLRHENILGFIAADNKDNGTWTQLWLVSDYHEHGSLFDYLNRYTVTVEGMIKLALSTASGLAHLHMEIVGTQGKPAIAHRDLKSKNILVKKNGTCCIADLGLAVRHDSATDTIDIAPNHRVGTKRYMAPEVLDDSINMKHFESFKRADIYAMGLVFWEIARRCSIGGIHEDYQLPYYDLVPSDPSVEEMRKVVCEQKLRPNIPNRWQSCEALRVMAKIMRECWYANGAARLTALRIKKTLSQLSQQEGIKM
Particulars: at 1 µM.

Test [3] deals with T2, TGF-beta receptor type-1 (Homo sapiens). Particulars: at 10 µM.
For test [4], the target named is Insulin-like growth factor 1 receptor (Homo sapiens) (UniProt P08069). Particulars: at 1 µM.
Insulin-like growth factor 1 receptor (Homo sapiens), sequence (P08069 31-736 limits assumed): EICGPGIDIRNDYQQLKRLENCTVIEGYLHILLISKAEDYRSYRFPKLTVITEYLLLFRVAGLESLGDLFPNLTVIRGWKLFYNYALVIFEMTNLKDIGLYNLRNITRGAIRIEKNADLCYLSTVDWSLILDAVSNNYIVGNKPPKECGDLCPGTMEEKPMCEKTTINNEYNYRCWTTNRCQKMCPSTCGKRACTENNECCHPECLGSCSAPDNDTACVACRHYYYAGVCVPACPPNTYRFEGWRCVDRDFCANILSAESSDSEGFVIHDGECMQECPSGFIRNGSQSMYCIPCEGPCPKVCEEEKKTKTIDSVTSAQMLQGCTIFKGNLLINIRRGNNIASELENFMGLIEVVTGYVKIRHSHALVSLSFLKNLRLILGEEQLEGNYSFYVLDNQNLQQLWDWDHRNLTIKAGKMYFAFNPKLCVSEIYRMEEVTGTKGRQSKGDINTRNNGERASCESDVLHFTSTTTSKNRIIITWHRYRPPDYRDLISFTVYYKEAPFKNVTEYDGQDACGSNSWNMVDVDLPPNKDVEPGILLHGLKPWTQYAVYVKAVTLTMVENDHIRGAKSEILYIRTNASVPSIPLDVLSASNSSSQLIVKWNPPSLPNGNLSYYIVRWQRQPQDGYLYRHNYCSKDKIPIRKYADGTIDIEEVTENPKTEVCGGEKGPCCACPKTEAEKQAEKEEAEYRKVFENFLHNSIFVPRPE
Insulin-like growth factor 1 receptor (Homo sapiens), sequence (P08069 741-1367 limits assumed): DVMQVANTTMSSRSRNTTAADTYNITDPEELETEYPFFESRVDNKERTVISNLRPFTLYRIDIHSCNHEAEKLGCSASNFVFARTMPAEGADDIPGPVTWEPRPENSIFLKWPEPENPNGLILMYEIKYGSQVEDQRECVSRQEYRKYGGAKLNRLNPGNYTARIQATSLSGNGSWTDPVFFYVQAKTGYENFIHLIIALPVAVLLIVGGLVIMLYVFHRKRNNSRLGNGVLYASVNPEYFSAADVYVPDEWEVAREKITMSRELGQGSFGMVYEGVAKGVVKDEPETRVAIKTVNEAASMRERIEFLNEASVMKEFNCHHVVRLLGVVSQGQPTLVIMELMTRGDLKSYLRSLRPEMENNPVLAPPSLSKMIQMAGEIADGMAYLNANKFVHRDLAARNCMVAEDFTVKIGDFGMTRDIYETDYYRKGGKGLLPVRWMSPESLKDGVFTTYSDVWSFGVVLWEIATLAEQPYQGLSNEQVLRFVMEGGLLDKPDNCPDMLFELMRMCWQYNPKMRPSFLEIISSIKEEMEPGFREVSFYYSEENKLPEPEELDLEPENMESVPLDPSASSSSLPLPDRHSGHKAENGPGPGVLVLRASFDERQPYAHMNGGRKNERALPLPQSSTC
Test [5] has the same target. Particulars: at 10 µM.
Test [6] addresses T3, Inhibitor of nuclear factor kappa-B kinase subunit alpha (Homo sapiens) (UniProt O15111).
T3 sequence (whole entry): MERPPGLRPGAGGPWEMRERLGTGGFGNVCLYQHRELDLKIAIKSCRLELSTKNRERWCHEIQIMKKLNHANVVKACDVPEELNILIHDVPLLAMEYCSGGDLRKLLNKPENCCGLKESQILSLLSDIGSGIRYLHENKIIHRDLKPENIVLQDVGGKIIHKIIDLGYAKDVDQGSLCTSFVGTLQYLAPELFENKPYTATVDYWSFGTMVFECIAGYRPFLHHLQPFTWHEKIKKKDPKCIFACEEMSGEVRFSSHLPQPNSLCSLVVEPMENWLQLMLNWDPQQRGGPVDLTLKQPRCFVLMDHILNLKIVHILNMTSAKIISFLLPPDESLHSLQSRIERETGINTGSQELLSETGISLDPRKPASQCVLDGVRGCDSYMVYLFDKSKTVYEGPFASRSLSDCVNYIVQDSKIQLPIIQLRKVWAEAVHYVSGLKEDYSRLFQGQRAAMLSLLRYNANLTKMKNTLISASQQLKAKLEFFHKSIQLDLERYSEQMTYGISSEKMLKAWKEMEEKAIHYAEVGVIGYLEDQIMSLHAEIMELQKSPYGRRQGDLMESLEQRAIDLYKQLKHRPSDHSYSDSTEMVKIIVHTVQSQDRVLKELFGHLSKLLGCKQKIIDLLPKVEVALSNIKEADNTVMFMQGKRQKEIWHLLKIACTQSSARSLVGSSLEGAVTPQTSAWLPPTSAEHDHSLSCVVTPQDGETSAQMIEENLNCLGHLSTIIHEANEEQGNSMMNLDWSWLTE
Particulars: at 1 µM.

Test [7] deals with T3, Inhibitor of nuclear factor kappa-B kinase subunit alpha (Homo sapiens). To be noted: at 10 µM.
The target in test [8] is T4, Inhibitor of nuclear factor kappa-B kinase subunit beta (Homo sapiens) (UniProt O14920).
T4 sequence (whole entry): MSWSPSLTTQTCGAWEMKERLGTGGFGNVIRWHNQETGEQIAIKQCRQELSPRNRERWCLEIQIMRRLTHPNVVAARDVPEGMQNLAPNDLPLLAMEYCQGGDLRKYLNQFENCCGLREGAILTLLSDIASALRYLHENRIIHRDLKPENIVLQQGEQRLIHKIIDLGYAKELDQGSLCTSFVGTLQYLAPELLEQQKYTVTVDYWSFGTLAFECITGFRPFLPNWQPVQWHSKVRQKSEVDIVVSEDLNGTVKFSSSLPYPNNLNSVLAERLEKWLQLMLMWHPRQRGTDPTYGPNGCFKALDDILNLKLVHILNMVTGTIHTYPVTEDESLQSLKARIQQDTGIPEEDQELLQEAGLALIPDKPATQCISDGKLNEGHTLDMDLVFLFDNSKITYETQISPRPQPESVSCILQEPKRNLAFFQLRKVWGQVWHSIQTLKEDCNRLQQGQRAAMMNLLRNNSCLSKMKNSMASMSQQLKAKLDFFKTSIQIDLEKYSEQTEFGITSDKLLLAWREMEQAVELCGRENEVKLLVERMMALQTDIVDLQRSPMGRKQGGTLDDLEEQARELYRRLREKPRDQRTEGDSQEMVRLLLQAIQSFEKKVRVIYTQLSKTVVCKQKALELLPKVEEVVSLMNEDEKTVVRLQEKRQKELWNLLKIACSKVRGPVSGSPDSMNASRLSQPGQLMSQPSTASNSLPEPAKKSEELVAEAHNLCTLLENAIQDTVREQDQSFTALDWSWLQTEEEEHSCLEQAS
To be noted: at 1 µM.

Test [9] concerns the target T4, Inhibitor of nuclear factor kappa-B kinase subunit beta (Homo sapiens). To be noted: at 10 µM.
Test [10] has as its target Insulin receptor (Homo sapiens) (UniProt P06213). To be noted: at 1 µM.

Insulin receptor (Homo sapiens), sequence (P06213 28-758 limits assumed): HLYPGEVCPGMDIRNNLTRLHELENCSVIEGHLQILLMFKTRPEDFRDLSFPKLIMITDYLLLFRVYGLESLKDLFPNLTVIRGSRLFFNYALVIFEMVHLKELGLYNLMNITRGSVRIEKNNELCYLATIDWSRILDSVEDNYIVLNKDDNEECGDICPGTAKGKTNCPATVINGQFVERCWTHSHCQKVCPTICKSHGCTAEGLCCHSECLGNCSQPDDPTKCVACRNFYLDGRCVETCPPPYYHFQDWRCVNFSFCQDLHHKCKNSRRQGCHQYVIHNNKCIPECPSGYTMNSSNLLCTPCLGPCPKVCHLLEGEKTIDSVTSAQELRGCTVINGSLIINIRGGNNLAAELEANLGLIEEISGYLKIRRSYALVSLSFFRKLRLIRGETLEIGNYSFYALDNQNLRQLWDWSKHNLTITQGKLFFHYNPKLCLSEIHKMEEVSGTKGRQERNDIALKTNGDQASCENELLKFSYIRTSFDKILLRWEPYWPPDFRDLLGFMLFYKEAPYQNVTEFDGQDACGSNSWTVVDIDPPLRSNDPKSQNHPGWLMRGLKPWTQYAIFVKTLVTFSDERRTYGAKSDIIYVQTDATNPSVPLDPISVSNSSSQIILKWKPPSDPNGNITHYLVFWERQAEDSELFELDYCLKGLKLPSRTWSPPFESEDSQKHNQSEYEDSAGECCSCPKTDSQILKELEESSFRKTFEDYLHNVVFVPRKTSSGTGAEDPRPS
Insulin receptor (Homo sapiens), sequence (P06213 763-1382 limits assumed): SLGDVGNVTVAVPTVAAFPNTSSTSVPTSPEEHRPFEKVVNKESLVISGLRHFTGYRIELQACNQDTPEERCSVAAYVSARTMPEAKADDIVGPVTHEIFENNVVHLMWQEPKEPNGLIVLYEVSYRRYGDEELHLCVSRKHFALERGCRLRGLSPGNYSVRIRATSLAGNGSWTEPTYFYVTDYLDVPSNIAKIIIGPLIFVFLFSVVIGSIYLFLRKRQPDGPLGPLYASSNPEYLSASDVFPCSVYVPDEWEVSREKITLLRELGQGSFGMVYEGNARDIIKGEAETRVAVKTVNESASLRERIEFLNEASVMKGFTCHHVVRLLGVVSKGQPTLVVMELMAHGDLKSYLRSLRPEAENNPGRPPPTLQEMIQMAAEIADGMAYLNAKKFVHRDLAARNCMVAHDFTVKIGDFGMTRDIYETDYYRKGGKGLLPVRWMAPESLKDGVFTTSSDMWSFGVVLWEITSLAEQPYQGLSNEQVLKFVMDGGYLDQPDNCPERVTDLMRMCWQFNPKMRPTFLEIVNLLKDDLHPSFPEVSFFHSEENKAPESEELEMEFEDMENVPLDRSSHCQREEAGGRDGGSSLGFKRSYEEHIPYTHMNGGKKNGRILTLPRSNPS

On to `O=C(Nc1cccc(Nc2nccc(Nc3cccc(C(F)(F)F)c3)n2)c1)C1CC1`, for which the residual activity in [1] came out at 32%; in test [2], 105%; in test [3] it was 72%; in test [4], 90%; in test [5] it was 96%; in test [6], 113%. Also, the residual activity in test [7] was determined as 88%; in [8] it was 74%; in test [9], 52%; in test [10], 22%.

For orientation: residual activity means the signal under treatment as a percentage of the control signal.
